Cl transport mod: KCC2 cotransporter modulators, thallium flux, primary screen, cell-based, HEK293 KCC2, FluoZin-2 fluorescence, MLSMR | KCC2 cells, thallium flux FluoZin-2 fluorescence | Solute carrier family 12 member 5 (Homo sapiens), Q9H2X9 | 190,000 tested, 2.2% active | B-score of Tl+ flux slope (higher = more flux/activation; lower = inhibition) at 10 µM | AID 1456, 2008;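 active = thallium flux slope and its plate-corrected score both differing from the plate sample mean at a set confidence after two filtering rounds, in either direction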;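 also: slope of fluorescence scaled to starting intensity during 10 to 20 s after thallium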
Target sequence (Q9H2X9 whole entry, looked up): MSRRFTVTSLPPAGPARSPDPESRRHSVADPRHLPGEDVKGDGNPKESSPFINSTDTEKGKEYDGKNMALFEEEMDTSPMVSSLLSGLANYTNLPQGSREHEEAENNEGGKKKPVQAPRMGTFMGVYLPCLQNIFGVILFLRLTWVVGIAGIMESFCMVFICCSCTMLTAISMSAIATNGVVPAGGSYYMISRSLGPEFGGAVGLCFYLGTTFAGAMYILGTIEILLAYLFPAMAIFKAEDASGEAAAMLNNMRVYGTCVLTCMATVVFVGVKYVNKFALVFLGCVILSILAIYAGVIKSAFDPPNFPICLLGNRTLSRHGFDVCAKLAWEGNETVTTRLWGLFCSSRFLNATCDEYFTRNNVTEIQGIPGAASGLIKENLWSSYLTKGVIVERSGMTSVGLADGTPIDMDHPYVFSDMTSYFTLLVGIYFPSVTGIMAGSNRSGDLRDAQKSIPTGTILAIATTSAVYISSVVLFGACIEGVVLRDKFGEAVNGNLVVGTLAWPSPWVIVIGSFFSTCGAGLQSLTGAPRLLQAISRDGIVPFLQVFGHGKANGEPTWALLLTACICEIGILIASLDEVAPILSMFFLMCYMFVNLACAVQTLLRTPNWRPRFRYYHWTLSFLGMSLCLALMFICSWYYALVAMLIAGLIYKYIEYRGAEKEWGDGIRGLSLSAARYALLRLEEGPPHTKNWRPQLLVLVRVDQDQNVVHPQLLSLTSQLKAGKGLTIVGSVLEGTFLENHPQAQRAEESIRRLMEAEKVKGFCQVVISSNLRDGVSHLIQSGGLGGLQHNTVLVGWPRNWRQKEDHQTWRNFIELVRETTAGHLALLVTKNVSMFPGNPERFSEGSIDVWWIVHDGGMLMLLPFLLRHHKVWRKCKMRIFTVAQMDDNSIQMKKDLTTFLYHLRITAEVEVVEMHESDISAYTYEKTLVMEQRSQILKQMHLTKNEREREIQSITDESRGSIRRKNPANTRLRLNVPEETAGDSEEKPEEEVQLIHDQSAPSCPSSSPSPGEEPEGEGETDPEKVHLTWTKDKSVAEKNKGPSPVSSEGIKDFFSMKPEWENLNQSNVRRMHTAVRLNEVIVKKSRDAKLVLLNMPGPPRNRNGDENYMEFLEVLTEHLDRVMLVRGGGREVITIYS
PGE2 EP2 inh: human EP2 receptor antagonists, primary screen, TR-FRET cAMP, C6 glioma cells. Prostaglandin E2 receptor EP2 subtype (Homo sapiens), P43116. C6 glioma cells expressing human EP2; cells stimulated with saturating PGE2. inhibition, % at 25 µM. 260,000 tested, 0.52% active. AID 1422, 2008;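 active = percent inhibition above 40 after rounding to a whole number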;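 also: rat C6 glioma host cells with rolipram phosphodiesterase inhibitor present; the protocol text gives 20 µM as final concentration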
S1P3 antagonist: S1P3 receptor antagonists, primary screen, cell-based; Sphingosine 1-phosphate receptor 3 (Homo sapiens), Q99500; CHO S1P3 NFAT-BLA reporter, FRET fluorescence, antagonist mode; inhibition, % at 4.98 µM; 170,000 tested, 0.27% active;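 active = inhibition above the plate cutoff, the mean inhibition of test wells on that plate plus 3 SD, cut at about 28% in these data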;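 also: cells challenged with S1P at its EC80 of 0.8 µM; blue over green emission ratio from cleaved BLA substrate after 4 h stimulation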
EP2 modulator: EP2 receptor modulators, cAMP readout, primary screen, cell-based, HTRF cAMP, PGE2 stimulation | 260,000 tested, 0.83% active | Prostaglandin E2 receptor EP2 subtype (Homo sapiens), P43116 | AID 940, 2007 | EP2-expressing cells, cAMP HTRF FRET, PGE2 co-stimulation | induction, % at 25 µM;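 active = compounds whose cAMP rise, as percent of the full-agonist control response, exceeds 60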;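 also: rat C6 glioma line stably carrying human EP2 under a CMV promoter; the protocol text gives 20 µM as final concentration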
Each line names hits and unclear results; the compound was inactive in the other large screens; ! = a repeat was not active. The list is not random: actives were taken first. Their share in the collection is about 3.1%.

O=C(CCn1nc(-c2ccc(Cl)cc2)ccc1=O)N1CCN(c2ccccn2)CC1	none (no result: PGE2 EP2 inh, S1P3 antagonist)
CCc1ccc(Nc2nc3ccccc3c(=O)s2)cc1	Cl transport mod 7.54
CCOC(=O)c1c(-c2cccs2)csc1NC(C)=O	none (no result: S1P3 antagonist)
COc1ccc(NC(=O)c2sccc2-n2cccc2)cc1	none
O=C(NC(=S)Nc1nc2c(s1)CCCC2)c1ccccc1	Cl transport mod 11
Cc1ccc(-n2ncc3c(SCc4ccccc4)ncnc32)cc1	Cl transport mod 22.3
Cc1sc2nc(C3CC3)nc(SCC(=O)Nc3ccc(N(C)C)cc3)c2c1C	EP2 modulator 65 (no result: Cl transport mod, S1P3 antagonist)
COc1ccccc1NC(=O)CN1C(=O)C(C)(C)Oc2ccc(C(=O)NC3CCCC3)cc21	none (no result: Cl transport mod, S1P3 antagonist)
Cc1cc(C)nc(N/N=C/c2ccc(N3CCOCC3)cc2)n1	none
Cc1ccc2c(c1)N(Cc1ccccn1)C(=O)C(C)O2 (configuration not stated)	none
Cc1cccc(C(=O)CC(=O)c2cc(Cl)ccc2O)c1	none (no result: Cl transport mod, S1P3 antagonist)
Cc1ccccc1OC(=O)n1c(=S)oc2cc(Cl)ccc21	Cl transport mod 2.6 (no result: S1P3 antagonist)
CC1(C)Cc2c(c(N3CCCC3)nc3sc4c(N5CCOCC5)ncnc4c23)CO1	EP2 modulator 73 (no result: Cl transport mod, S1P3 antagonist)
CCOC(=O)CCSc1nc(-c2ccccc2)cc(C(F)(F)F)n1	none (no result: S1P3 antagonist)
COc1ccc2c(C(O)CN3CCC4(CC3)CC(O)c3cc(C)ccc3O4)c[nH]c2c1 (configuration not stated)	none (no result: Cl transport mod, S1P3 antagonist)
COC(=O)C1=NN(C(=O)c2cccc(Br)c2)C(O)(c2ccc(Cl)cc2)C1 (configuration not stated)	Cl transport mod 92.3
COc1ccc2c(c1)[n+]([O-])c(/C(C)=N/NC(N)=S)c(C)[n+]2[O-]	PGE2 EP2 inh 44.1 (no result: Cl transport mod, S1P3 antagonist)
CCOc1ccc(NC(=O)c2c(O)c3ccccc3n(C)c2=O)cc1	none (no result: Cl transport mod, S1P3 antagonist)
N#C/C(=N\Nc1cccc(Cl)c1)C(=O)c1ccccc1	none (no result: S1P3 antagonist)
CCn1nc(C(=O)OCC(=O)N2CCc3ccccc32)c2ccccc2c1=O	Cl transport mod -3.4
COc1ccc(-c2nc3n(n2)C(c2cccnc2)C(C(N)=O)=C(C)N3)cc1 (configuration not stated)	none
Cc1cc(NC(=O)c2ccco2)ccc1NC(=O)c1cccs1	none (no result: Cl transport mod, S1P3 antagonist)
CC(=O)NC1(c2ccc(F)cc2)CCN(Cc2cnc(-c3ccccc3C)nc2)CC1	none (no result: Cl transport mod, S1P3 antagonist)
COc1ccc(-n2cc(-c3ccccc3)[nH]c2=S)cc1	Cl transport mod 17.6
Cc1ccc(NC(=O)c2ccc(Cl)c(N3C(=O)C=CC3=O)c2)cc1	PGE2 EP2 inh 125 (no result: S1P3 antagonist)
CCCCC1C(=O)CC[C@H]2[C@@H]1CC(=O)[C@@H]2C/C=C\CCCC(=O)O (some centres not stated)	EP2 modulator 80
S=C(Nc1ccc(Cl)cc1)N(CCc1nc2ccccc2[nH]1)C1CCCC1	none (no result: Cl transport mod, S1P3 antagonist)
COc1ccc(-n2cccc2/C=C2\C(=N)N3N=C(C(C)C)SC3=NC2=O)cc1	none
CC(C)(C)SCCNC(=O)/C=C/c1ccc([N+](=O)[O-])cc1	none
COc1ccc(S(=O)(=O)N(Cc2cc3cc(OC)ccc3[nH]c2=O)C2CCCCC2)cc1	none (no result: Cl transport mod, S1P3 antagonist)
N#Cc1c(-c2ccc3c(c2)OCO3)cc(-c2ccccc2)nc1N	EP2 modulator 65.9 (no result: Cl transport mod, S1P3 antagonist)
Cc1ccc(-c2c3c([nH]c(=S)c2C#N)CCCC3)o1	Cl transport mod 24
CC(C)CN1C(=O)/C(=C/c2cccs2)NC1=S	Cl transport mod 40 (no result: S1P3 antagonist)
CCC(=O)N1CCN(c2ccc(NC(=O)c3ccc([N+](=O)[O-])o3)cc2)CC1	PGE2 EP2 inh 46
CC(=O)N1[C@@H]2CC3C4CC=C5C[C@@H](O)CC[C@]5(C)C4CC[C@]3(C)[C@@]21C(C)=O (some centres not stated)	none
COc1ccccc1C1(O)CCCN(C(=O)COc2ccc3nsnc3c2)C1 (configuration not stated)	PGE2 EP2 inh 55 (no result: Cl transport mod, S1P3 antagonist)
CCOC(=O)n1c(=O)n(Cc2cccc(C)c2)c2ccccc21	EP2 modulator 64
NC(=O)CC(NC(=O)c1ccc(Br)cc1)c1ccc(NCc2ccc(F)c(F)c2)c([N+](=O)[O-])c1 (configuration not stated)	PGE2 EP2 inh 43 (no result: S1P3 antagonist)
Cc1cnc(C(=O)OCC(=O)N2c3ccccc3CC2C)cn1 (configuration not stated)	none (no result: Cl transport mod)
